Most compounds without a hit are left out; they make up all but 1.2% or so of the library.
Rev-erbA mod: Rev-erb alpha (human) modulation. activity, % at 10 µM. 370,000 compounds, 0.79% hits. Rev-erbα–FITC-DNA binding, fluorescence polarization, 90 min;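 active means activity above about 14%, limit read from the data; passing the limit was not always enough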;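 further: 0% = DMSO wells with 35 nM protein and 100% = DMSO wells with 750 nM protein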
Target sequence (P20393 whole entry, looked up): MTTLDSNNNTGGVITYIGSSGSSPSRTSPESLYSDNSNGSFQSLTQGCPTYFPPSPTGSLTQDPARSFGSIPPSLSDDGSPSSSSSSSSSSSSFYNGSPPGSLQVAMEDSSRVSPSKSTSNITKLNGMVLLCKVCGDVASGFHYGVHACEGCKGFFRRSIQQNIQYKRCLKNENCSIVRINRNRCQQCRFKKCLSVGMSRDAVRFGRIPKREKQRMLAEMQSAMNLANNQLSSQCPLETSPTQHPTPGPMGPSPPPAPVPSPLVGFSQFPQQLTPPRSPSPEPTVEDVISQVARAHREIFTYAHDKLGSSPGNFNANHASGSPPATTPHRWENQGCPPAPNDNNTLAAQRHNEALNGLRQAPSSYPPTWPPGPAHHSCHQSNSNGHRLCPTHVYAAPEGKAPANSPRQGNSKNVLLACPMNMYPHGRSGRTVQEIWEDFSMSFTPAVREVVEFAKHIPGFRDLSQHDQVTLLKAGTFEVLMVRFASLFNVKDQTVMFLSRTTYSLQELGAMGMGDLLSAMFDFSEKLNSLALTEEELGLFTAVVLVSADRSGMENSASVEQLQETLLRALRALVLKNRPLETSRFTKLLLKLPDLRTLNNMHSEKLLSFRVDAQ
PKA-R1A act: activators of PKA-R1A complex; P00514+P68181; PKA-R1A dissociation, Cy5-IP20 fluorescence polarization; scaled: DMSO 0%, 113 µM cGMP 100%; activation, % at 11.4 µM; 340,000 compounds, 0.083% hits; AID 504707;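 active means percent activation above the mean of all tested compounds plus 3 SD, cut at about 19% in these data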;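 further: higher means more PKAc released from R1A so a rise in polarization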
PG9 Ab binder: binds the HIV-1 gp120 antibody PG9. TR-FRET gp120-PG9 antibody binding. inhibition, % at 6.7 µM. 360,000 compounds, 0.43% hits; in the data active means inhibition above about 8.5%
PKA-R2B act: activates the human PKA-R2B holoenzyme complex. activation, % at 11.4 µM. 340,000 compounds, 0.079% hits. PKA-R2B holoenzyme dissociation, Cy5-IP20 fluorescence polarization; R2B truncated from residue 108, S112A mutant; 0% DMSO only, 100% 113 µM cGMP. P22694+P31323. AID 504700;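 active means activation above a cutoff set at the mean over all compounds plus 3 SD, cut at about 18% in these data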;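 further: higher means more holoenzyme dissociation and a rise in polarization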
PG9 bind confirm: confirmation of small molecules binding HIV-1 gp120 antibody PG9; 1,500 compounds, 90% hits; shares compounds with PG9 Ab binder; inhibition, % at 6.7 µM; AID 651571; TR-FRET PG9 antibody binding, biochemical; in the data active means inhibition above about 9%
PGV04 counter: binds control antibody PGV04 in PG9 binder counter-screen; shares compounds with PG9 Ab binder; TR-FRET PGV04 antibody-gp120 binding, biochemical; inhibition, % at 6.7 µM; 1,500 compounds, 95% hits; AID 651604; in the data active means inhibition above about 9.5%
PG9 binder DR: PG9 antibody binding, dose response; shares compounds with PG9 Ab binder; TR-FRET PG9 antibody-gp120 binding inhibition; IC50, µM; 95 tested, under 10 active; AID 651848; in the data active means IC50 below about 10 µM
PGV04 DR counter: counter-screen for PG9 binders: binding to control antibody PGV04 | shares compounds with PG9 Ab binder | TR-FRET binding to control antibody PGV04 | IC50, µM | 95 compounds, 20% hits
PG126 DR counter: counter-screen for PG9 binders: binding to control antibody PG126 | AID 651939 | shares compounds with PG9 Ab binder | IC50, µM | 95 compounds, 20% hits | TR-FRET binding to antibody PG126, counterscreen
NR1D1 mod conf: confirmation of modulators of human Rev-erb alpha DNA binding; shares compounds with Rev-erbA mod; Rev-erb alpha FITC-DNA binding, fluorescence polarization, 90 min; activation, % at 25 µM; 3,000 compounds, 61% hits; AID 1259319;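 active means activation at or above a set limit, or at least 3 SD above the negative control mean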;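 further: 0% = 35 nM protein with DMSO and 100% = 750 nM protein high control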
RORg counter: RORgamma DNA-binding activity, dose-response counter-screen; AID 1259320; purified RORgamma protein-FITC-DNA binding, fluorescence polarization; 910 compounds, 8% hits; IC50, µM; shares compounds with Rev-erbA mod;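 active means Compounds whose fitted half-maximal concentration for disrupting protein-DNA binding is below 10 micromolar; the record names Rev-erb in its text, so the target is in doubt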
Starred values were filed as active, the others as inactive; i = inactive; . = no result shown. Unless noted, no stated cut-off is given here; in the data, active means IC50 below about 9 µM; inactive means the rest.

SMILES	Rev-erbA mod	PKA-R1A act	PG9 Ab binder	PKA-R2B act	PG9 bind confirm	PGV04 counter	NR1D1 mod conf	others
COC(=O)Cn1c(=NC(=O)c2ccc(OC)c(OC)c2)sc2cc(OC)ccc21	64*	-4	33*	2	61*	75*	31*	RORg counter=>40
O=C(Nc1nnc(S(=O)(=O)N2CCCCCC2)s1)c1ccccc1Br	-9	16	0	8	.	.	.
CC(C)c1ccc(-c2cc(C(=O)N3CCOCC3)c3cc(Br)ccc3n2)cc1	63*	-10	17*	-6	30*	36*	28*
O=C(COC(=O)c1cc(-c2ccc(Cl)s2)nc2ccccc12)NCc1ccco1	-5	1	1	-7	.	.	.
CCOc1ccc(CC(=O)Nc2sc(Cc3ccccc3)cc2C(N)=O)cc1OCC	69*	-13	55*	-6	14*	21*	43*	RORg counter=2.5*
CCCCCCCCN1C(=O)[C@@H](CC(=O)NCCc2ccccc2OC)C[C@@]2(C(=O)OC)C1=C[C@H](C(C)C)O[C@@H]2C1CC1	3	.	.	.	.	.	.
O=C(Cn1cnc2c(oc3nc4c(cc32)CCCC4)c1=O)Nc1cccc(Cl)c1	57*	-3	9.1*	0	26*	25*	17	PG9 binder DR=>67;PGV04 DR counter=i;PG126 DR counter=i
O=C1c2cccc3cccc(c23)C(=O)N1Cc1ccccc1	36*	-7	51*	-6	60*	69*	13
O=C(NCc1ccc(C(=O)NCC2CCCO2)cc1)c1cccc(Br)c1 (stereo not given)	-2	.	.	.	.	.	.
O=S(=O)([N-]c1nc2ccccc2nc1-n1cc[n+](Cc2ccccc2)c1)c1ccc(Cl)cc1	42*	.	42*	.	41*	58*	11
CC(=O)c1cccc(Nc2nc(-c3ccccc3)nc3ccccc23)c1	26*	-13	36*	-8	12*	22*	8
CCc1ccccc1NC(=O)COc1ccc2oc(-c3ccc(OC)cc3)cc(=O)c2c1	27*	-3	18*	4	78*	48*	0	PG9 binder DR=>67;PGV04 DR counter=3.7*;PG126 DR counter=3.6*
O=C(COc1ncnc2ccc(Br)cc12)NCc1ccc2c(c1)OCO2	58*	-8	41*	-9	40*	59*	50*	RORg counter=i
Cn1c(SCC(=O)NCc2ccc3c(c2)OCO3)ncc(C(=O)Nc2ccc(F)cc2)c1=O	40*	-12	21*	11	16*	18*	51*	RORg counter=>40
C[C@H]1[C@@H](OC(=O)NCc2cccc(Cl)c2)CC[C@@]23CCCN2C(=O)CCC[C@@H]13	-2	.	.	.	.	.	.
N#Cc1ccc(-c2ccc3c(c2)OCO3)nc1SCC(=O)OCc1ccccc1	24*	5	13*	2	14*	29*	19*
O=C(c1ccccc1)C1CCN(c2ncnc3sccc23)CC1	3	.	.	.	.	.	.
CCOC(=O)N1CCN(C(=O)C[C@H]2C[C@@]3(C(=O)OC)C(=C[C@H](C(C)(C)C)O[C@@H]3C)N(CCc3ccc(OC)c(OC)c3)C2=O)CC1	0	.	.	.	.	.	.
Cc1ccc(Sc2ccc(NC(=O)c3ccc(S(C)(=O)=O)cc3Cl)cc2)cc1	46*	0	48*	12	41*	62*	22*
COc1ccc(-c2noc(-c3ccccc3F)n2)cc1	0	11	1	-5	.	.	.
COC(=O)c1c(NC(C)=O)sc(C(=O)Nc2ccccc2F)c1C	26*	9	31*	-11	36*	45*	21*
Cc1cc(C)c2nc(SCC#N)cc(C)c2c1	3	-14	-1	-6	.	.	.
O=c1[nH]cnc2c1sc1nc3c(c(-c4ccc(Cl)cc4)c12)CCC3	39*	7	11*	-15	28*	16*	10	PG9 binder DR=i;PGV04 DR counter=6.4*;PG126 DR counter=8.6*
CCc1cc(-c2n[nH]c(C)c2-c2nc(C)cs2)c(O)cc1OC	0	-11	-3	-5	.	.	.
O=C1c2ccccc2NC(c2ccc(-c3cccc(F)c3)o2)N1O (stereo not given)	-20	-7	-1	-7	.	.	.
SMILES	Rev-erbA mod	PKA-R1A act	PG9 Ab binder	PKA-R2B act	PG9 bind confirm	PGV04 counter	NR1D1 mod conf	others
COc1cc(-c2ccc3c(=O)c4ccccc4sc3c2)cc(OC)c1OC	76*	-8	17*	-8	20*	31*	49*	RORg counter=>40
O=c1c2cnn(-c3ccccc3)c2nc(-c2cccs2)n1-c1cccc(Cl)c1	3	-5	-2	6	.	.	.
CC(=O)c1cccc(NC(=O)CCc2nc3sc4c(c3c(=O)[nH]2)CCCC4)c1	23*	3	13*	-14	11*	24*	18*
COC(=O)C1CN(Cc2ccc(OC)cc2)CCS(=O)(=O)N1Cc1cn(Cc2ccc(F)cc2)nn1 (stereo not given)	5	.	.	.	.	.	.
CC1CCCN(c2c([N+](=O)[O-])cc(C(=O)O)cc2[N+](=O)[O-])C1 (stereo not given)	1	9	0	-2	.	.	.
CCN(CC)CCN1C(=O)C(O)=C(C(=O)c2sc(C)nc2C)C1c1cccnc1 (stereo not given)	-2	-8	0	1	.	.	.
CCCc1nc2oc3c(NCCCN(C)C)ncnc3c2c2c1CCCC2	-7	.	1	.	.	.	.
COc1nc(-c2ccccc2)ccc1-c1noc(-c2ccccc2)n1	14	-7	1	3	.	.	.
CCCCn1c(=O)[nH]c2nc3cc(N)ccc3nc2c1=O	14	1	-11	4	.	.	.
Cn1c2ccccc2n2c(=O)cc(-c3ccccc3)c(C#N)c12	44*	-5	9.7*	-2	16*	20*	21*
CCC(C(=O)NC1CCCC1)N(C(=O)c1snc(C(N)=O)c1N)c1ccc(OC)cc1 (stereo not given)	18*	-5	34*	4	15*	41*	-3
CCCC(=O)N/C(N)=N/c1nc(C)c2ccccc2n1	-5	-11	1	-6	.	.	.
N#Cc1cc2c(nc1SCc1ccccc1)CCCC2	28*	-1	36*	-17	44*	76*	21*
CCOC(=O)N1CCC(NC(=O)c2ccc3c(c2)N(Cc2ccc(C)cc2)CCS3)CC1	30*	3	22*	-9	31*	44*	7

Assay outcomes as filed in PubChem.
